Compound activity: PubChem, National Center for Advancing Translational Sciences (NCATS)
Sfp inh: blocks B. subtilis Sfp PPTase activity; Q9F4F7; AID 1490; Biochemical Sfp PPTase activity, qHTS; 310,000 compounds, 3.5% hits; Potency, µM, for inactives: largest response in the series, negative = inhibition, hits mostly inhibitors;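 also: the enzyme is Sfp with the accession as filed and its product quenches rhodamine fluorescence; 0% = enzyme reaction without inhibitor and -100% = no enzyme wells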
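Fluorescence-quenching assay with 15 nM Sfp, 5 uM rhodamine-CoA and 12.5 uM BHQ-2-labelled ybbR peptide in pH 7.6 Hepes/MgCl2 buffer. Enzyme was pre-incubated with compound for 15 min at room temperature. Rate was taken from the 30-min fluorescence change (525/598 nm).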
BAZ2B inh: inhibitors of human BAZ2B bromodomain; AlphaScreen BAZ2B-H3K14Ac peptide displacement; Q9UIF8; Potency, µM (series often up to 114 µM), for inactives: at the highest dose activity change, negative = inhibition, usual class: inhibitors; 360,000 compounds, 4.4% hits; also: % is scaled to controls: 0 for no effect and ±100 for the full control effect; nearly all actives have a fitted effect of over 60% in size
Target sequence (Q9UIF8 whole entry, looked up): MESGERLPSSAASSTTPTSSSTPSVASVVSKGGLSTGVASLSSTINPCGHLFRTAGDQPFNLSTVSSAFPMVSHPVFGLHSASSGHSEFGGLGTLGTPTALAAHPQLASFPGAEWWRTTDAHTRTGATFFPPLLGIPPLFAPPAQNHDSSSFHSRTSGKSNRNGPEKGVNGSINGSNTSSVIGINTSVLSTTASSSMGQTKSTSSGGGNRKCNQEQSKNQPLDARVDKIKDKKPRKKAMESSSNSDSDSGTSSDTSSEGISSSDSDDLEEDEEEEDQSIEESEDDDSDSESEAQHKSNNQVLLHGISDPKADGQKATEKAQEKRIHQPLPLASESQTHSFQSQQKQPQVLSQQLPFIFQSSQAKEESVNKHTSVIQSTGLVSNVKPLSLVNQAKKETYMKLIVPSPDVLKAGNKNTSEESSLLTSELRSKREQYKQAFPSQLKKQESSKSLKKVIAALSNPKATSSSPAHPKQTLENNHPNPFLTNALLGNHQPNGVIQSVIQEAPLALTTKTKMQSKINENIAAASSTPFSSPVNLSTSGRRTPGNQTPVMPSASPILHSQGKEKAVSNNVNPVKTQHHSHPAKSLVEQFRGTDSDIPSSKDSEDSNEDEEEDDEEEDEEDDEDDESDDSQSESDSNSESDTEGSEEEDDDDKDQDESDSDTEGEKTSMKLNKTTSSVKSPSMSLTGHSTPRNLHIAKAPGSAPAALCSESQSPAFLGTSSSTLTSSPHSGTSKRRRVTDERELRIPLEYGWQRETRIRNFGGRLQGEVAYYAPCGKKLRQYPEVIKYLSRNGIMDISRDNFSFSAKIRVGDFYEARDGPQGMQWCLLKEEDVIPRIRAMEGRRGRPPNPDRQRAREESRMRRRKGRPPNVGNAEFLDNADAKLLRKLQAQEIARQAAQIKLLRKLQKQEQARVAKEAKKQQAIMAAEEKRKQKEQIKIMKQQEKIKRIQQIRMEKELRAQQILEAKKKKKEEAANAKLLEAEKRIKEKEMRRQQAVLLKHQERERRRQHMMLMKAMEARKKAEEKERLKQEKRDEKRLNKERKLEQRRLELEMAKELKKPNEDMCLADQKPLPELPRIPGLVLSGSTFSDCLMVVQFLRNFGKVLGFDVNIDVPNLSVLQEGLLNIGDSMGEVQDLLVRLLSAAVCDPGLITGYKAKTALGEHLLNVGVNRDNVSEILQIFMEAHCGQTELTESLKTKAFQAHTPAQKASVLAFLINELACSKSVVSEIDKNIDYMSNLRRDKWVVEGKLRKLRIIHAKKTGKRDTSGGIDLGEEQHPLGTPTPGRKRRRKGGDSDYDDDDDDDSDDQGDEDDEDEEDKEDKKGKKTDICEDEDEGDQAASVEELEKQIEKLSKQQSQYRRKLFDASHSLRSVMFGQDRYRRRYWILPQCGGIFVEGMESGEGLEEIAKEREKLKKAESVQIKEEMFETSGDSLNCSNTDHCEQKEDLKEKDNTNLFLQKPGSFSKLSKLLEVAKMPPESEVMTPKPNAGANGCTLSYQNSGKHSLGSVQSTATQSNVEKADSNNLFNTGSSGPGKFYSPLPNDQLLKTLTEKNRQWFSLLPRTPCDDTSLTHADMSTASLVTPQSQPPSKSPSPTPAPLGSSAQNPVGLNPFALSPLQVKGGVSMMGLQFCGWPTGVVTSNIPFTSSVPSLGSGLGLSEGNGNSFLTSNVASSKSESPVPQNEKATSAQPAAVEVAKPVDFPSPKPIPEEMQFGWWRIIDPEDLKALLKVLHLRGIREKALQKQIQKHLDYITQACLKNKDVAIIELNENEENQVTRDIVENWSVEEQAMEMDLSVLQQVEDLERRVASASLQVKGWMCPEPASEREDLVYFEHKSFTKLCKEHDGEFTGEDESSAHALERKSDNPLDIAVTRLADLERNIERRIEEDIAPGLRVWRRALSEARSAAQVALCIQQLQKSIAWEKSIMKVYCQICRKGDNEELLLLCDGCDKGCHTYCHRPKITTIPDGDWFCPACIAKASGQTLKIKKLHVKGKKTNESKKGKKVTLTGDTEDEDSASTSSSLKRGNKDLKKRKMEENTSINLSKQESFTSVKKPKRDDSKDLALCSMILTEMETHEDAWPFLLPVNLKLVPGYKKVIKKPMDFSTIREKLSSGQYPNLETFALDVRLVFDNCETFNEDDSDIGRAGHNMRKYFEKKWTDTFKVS
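Compounds, titrated to a top concentration of 110 uM, were incubated 30 min at room temperature with preformed BAZ2B/acetyl-K14 H3 peptide complex (50 nM each). Proximity signal was measured by AlphaScreen after 20 min with beads.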
JMJD2A Tudor inh: blocks the human JMJD2A Tudor domain; O75164; Potency, µM (top dose mostly 114 µM), for the others: top-dose activity change, negative = inhibition, hits mostly inhibitors; 390,000 compounds, 4.4% hits; AlphaScreen JMJD2A-Tudor / H3K4me3 peptide binding; AID 504339; also: % is scaled to controls: 0 for no effect and ±100 for the full control effect; nearly all actives have a fitted effect of over 50% in size
HP1b chromo inh: inhibitors of HP1-beta chromodomain binding to methylated histone tails; 390,000 compounds, 0.56% hits; Potency, µM (top dose mostly 114 µM), for the others: at the top dose activity change, negative = inhibition, usual class: inhibitors; AID 540317; P83916; AlphaScreen HP1-beta / biotin-H3K9me3 peptide binding; also: nearly all actives have a fitted effect of over 70% in size
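AlphaScreen: HP1-beta (50 nM) preformed 30 min with biotin-H3(1-18)K9me3 peptide (50 nM) in PBS pH 7.4, 0.01% Tween-20. Compound added for 30 min at RT, then streptavidin donor/nickel chelate acceptor beads (10 ug/mL) for 30 min.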
G9a block: inhibitors of human histone lysine methyltransferase G9a | Potency, µM (doses to about 102 µM), for inactives: at the top dose activity, negative = inhibition, actives largely listed as inhibitors | 350,000 compounds, 8.8% hits | Q96KQ7 | AID 504332 | G9a H3K9 monomethylation, AlphaScreen, 2 h; also: % is scaled to controls: 0 for no effect and ±100 for the full control effect; nearly all actives have a fitted effect of over 75% in size
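Step 1: enzyme (final 20 nM) with compound, 15 min RT. Step 2: substrate peptide 500 nM and SAM 20 uM, 2 h RT. Step 3: anti-H3K9me1 antibody and AlphaScreen beads, 10 min, then plate read.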
* marks the source's active call; other numbers are inactive results; ? = inconclusive; . = no result given; ! = not confirmed by another sample; [ ] = dose if it differs, or a comment. Compounds with a hit are over-represented: about 12% of the library has one in this group of screens. Calls follow the shape of the dose curve; as a rule, active = well fitted curve in the direction sought with a large enough effect; inconclusive = small, poorly fitted or top-dose-only effect, or another doubt; inactive = no such curve, though single readings can be large; an effect the other way counts as inactive or inconclusive. Potency is read from the fitted curve at half-maximal effect.

SMILES | Sfp inh | BAZ2B inh | JMJD2A Tudor inh | HP1b chromo inh | G9a block
CCCN(C(=O)c1cccc(-n2cccc2)c1)c1c(N)n(Cc2ccccc2)c(=O)[nH]c1=O | . | 50µM* | 16µM* | 45µM* | 45µM*
COc1ccc(CNCc2c(F)cccc2F)cc1OC | -7% | -39% | 4µM* | -4% | 10µM*
O=C(COC(=O)c1ccc(S(=O)(=O)NCc2ccco2)cc1)NC1CCCCCC1 | 56µM* | ? | ? | 3% | ?
COC(=O)C[C@H](NC(=O)Cn1cc(C)c(=O)[nH]c1=O)C(=O)OC | . | . | -14% | 37% | .
Cc1cccc(-c2nc(Nc3cccc(O)c3)c3ccccc3n2)c1 | 13% | -7% | -35% | 19% | 19%
Cc1c(C(=O)Nc2ccc(-c3nnc4n3CCCCC4)cc2)oc2c1ccc1ccccc12 | ? | -32% | ? | -9% | 50µM*
CCN(CC)c1ccc2c(Cl)c(Br)c(=O)oc2c1 | 56µM* | 163% | 104%[57.1 µM] | 466% | 9%[0.0925 µM]
O=C(CSc1nnc(NC(=O)c2ccccc2)s1)NCC1CCCO1 (centres undefined) | 4% | -13% | -10% | 30% | ?
CCn1c2c(c(=O)n3ncc(C(=O)Nc4ccc(C(=O)OC)cc4)c13)CN(Cc1ccc(OC)cc1)CC2 | . | -24% | ? | 16%[57 µM] | 28µM*
O=C(O)/C=C/C(=O)NC1CCS(=O)(=O)C1 (centres undefined) | -4% | ? | -7% | 57% | 3.2µM*
O=C(O)Cc1ccc(C(=O)c2ccccc2F)s1 | 10% | -22% | -5% | 29% | 45µM*
CCCCCCCCCCCCCC[N+](C)(C)C | 11µM* | . | . | . | -1%[12.7 µM]
O=c1[nH]c(CSc2ncn[nH]2)nc2ccccc12 | -9% | -3% | ? | -3% | .
CCN1CCN(Cc2cccc(Oc3ccc(Cl)cc3)c2)CC1 | ? | 79µM* | -31% | 12% | ?
CCOc1cccc2sc(N(CCN(C)C)C(=O)CCS(=O)(=O)c3ccccc3)nc12 | . | . | -28% | 31% | .
CC(=O)N1CCc2cc(S(=O)(=O)NC(C(=O)N3CCN(c4ccccc4F)CC3)C(C)C)ccc21 (centres undefined) | . | . | -25% | 15% | .
CN1CCN(CCCN2c3ccccc3Sc3ccccc32)CC1 | -10% | . | . | . | 28µM*
O=C(c1ccccc1)N1CCN(C(=O)c2nn3c(C(F)(F)F)cc(-c4ccco4)nc3c2Br)CC1 | -5% | -2% | -8% | 27% | ?
Cc1ccc(C)c(NC(=O)CSc2nccn2-c2cccc(C)c2C)c1 | . | 10µM* | ? | ? | 18µM*
CCCCOc1cc(NCc2ccccc2)c2ncn(C(C)C)c2c1 | . | . | 40µM* | ? | .
O=C(COC(=O)c1ccc(O)cc1O)NC(=O)NCc1ccccc1 | . | 3% | -13% | 12% | 7%[59 µM]
COc1ccc(CCNC(=O)CC(=O)N/N=C/c2ccc(C(=O)O)cc2)cc1OC | 12% | -28% | -4% | 40% | 7%
CCOC(=O)C1CCCN(C2CC(=O)N(c3cccc(C(F)(F)F)c3)C2=O)C1 (centres undefined) | 50µM* | -31% | 56µM* | 46% | ?
COc1ccc(N2CCN(Cc3nc(N)nc(Nc4ccccc4OC)n3)CC2)cc1 | 3% | 28µM* | 56µM* | -15% | 40µM*
CCc1ccc(/C=N/NC(=O)C(=O)NCCCN2CCOCC2)cc1 | 3% | 3% | -9% | 20% | 19%
SMILES | Sfp inh | BAZ2B inh | JMJD2A Tudor inh | HP1b chromo inh | G9a block
CCOC(=O)c1c(S(=O)(=O)NCC(=O)N2CCN(c3ccccc3OC)CC2)c(C)n(C)c1C | 11% | ? | -9% | 12%[57 µM] | 0%[59 µM]
Cc1ccc(NC(=O)CN2C(=O)C3(SCC(=O)N3c3cccc(Cl)c3)c3ccccc32)cc1C (centres undefined) | . | -5%[57.1 µM] | -31% | 9% | -9%[59 µM]
COc1cc(/C=N/n2c(C3CCCCC3)n[nH]c2=S)ccc1O | ? | -14% | 11µM* | ? | 3.5µM*
O=C1CCCC(O)=C1C(C#Cc1ccccc1)C1=C(O)CCCC1=O | -77% | 0% | 16µM* | ? | 0.89µM*
OCC1O[C@H]([S-])[C@H](O)[C@@H](O)[C@@H]1O.[Au+] (some centres undefined) | . | . | . | . | 0.21µM*
COc1ccccc1C(=O)Nc1nnc(S(=O)(=O)N2CCOCC2)s1 | 15% | -5% | -1% | 49% | 2%
Cc1ccc(/C=N/N2CCOCC2)s1 | 10% | -30% | -23% | 22% | 6%
O=C(CCN1C(=O)/C(=C/c2ccccc2Cl)SC1=S)Nc1ccccc1C(=O)O | 1% | 35µM* | ? | -10% | 25%[2.33 µM]
NC/C=C\C(=O)O | 11% | . | . | . | 13µM*!
Cn1cccc1C(=O)C(=O)Nc1cc(Cl)cc(Cl)c1 | 3% | 4% | 16µM* | -3% | 15%
COC(=O)CCN(Cc1cc(OC)ccc1OC)S(=O)(=O)c1ccccc1Br | . | . | -12% | 48% | .
Cc1ccc(NC(=O)c2cc(=O)[nH]c3ccccc23)cc1C | -7% | -26% | -6% | 40% | .
CCc1cccc(CC)c1NC(=O)C(CC)Sc1nc2ccncc2[nH]1 (centres undefined) | 8% | -28% | -10% | 52% | ?
O=C1/C(=C/c2cccnc2)SC(=S)N1CCc1ccccc1 | -1% | 10µM* | -28% | 12% | .
Cc1cccc(N2CCN(c3ccc(N4C(=O)CCCC4=O)cc3[N+](=O)[O-])CC2C)c1 (centres undefined) | -8% | 28µM* | ? | ? | ?
COc1cc(OC)cc(C(=O)Nc2cc(NC(=O)c3ccco3)ccc2OC)c1 | -3% | -1% | -34% | 34% | 1%[59 µM]
Oc1ccc(CN2CCCCC2)nc1-c1ccccc1 | 15% | -2% | -7% | 41% | 0%[59 µM]
COc1ccccc1C(=O)Nc1nnc(S(=O)(=O)N2CCC(C)CC2)s1 | 5% | -4%[57.1 µM] | -11% | 59% | 79µM*
O=C(COc1ccccc1)NNC(=O)COc1ccc([N+](=O)[O-])cc1 | 16% | -17% | -12% | 20% | ?
Cc1[nH]n(-c2ccc(Cl)cc2)c(=O)c1C(=O)c1ccccc1 | 3% | -7% | -29% | 28% | .
COCCOC(=O)Cn1nnc2sc(-c3ccccc3)cc2c1=O | . | -5% | -33% | 13% | 7%[59 µM]
Cc1ccc2c(Cl)cc(Cl)c(OCC(=O)Nc3cc(S(=O)(=O)N(C)C)ccc3C)c2n1 | ? | 2% | -22% | 52% | 71µM*
O=C(NCCc1cccnc1)C1CCC(=O)N(CCc2cccc(F)c2)C1 (centres undefined) | 8% | -16% | -1% | 19% | -18%
Cc1nn(Cc2c(Cl)cccc2Cl)c(C)c1NC(=O)CCCn1nc(C)c([N+](=O)[O-])c1C | -20% | -9% | 7% | 43% | -7%[59 µM]
